PubChem BioAssay AID1508602 (The Scripps Research Institute Molecular Screening Center, 2020)
Values joined by “and” are separate entries in the source; they are usually repeats but may differ in a detail not shown here. Equal entries are not always repeated. The campaign covered roughly 650,000 compounds. About 6,800 (1%) were called active. No stated cut-off is given here; in the data, active means activation above about 4.9%; inactive means the rest. The full list was thinned out, with actives kept by preference. Some structures have more than one record in an assay (separate samples or runs), and their calls can disagree.

The molecules below were run against G-protein coupled receptor 151 (Homo sapiens) (UniProt Q8TDV0) (assay: activates the human receptor GPR151, primary screen, cell-based, PathHunter beta-arrestin, luminescence (AID 1508602;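 further: 0% = median of compound wells and 100% = cells with positive control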)). Conditions: PathHunter beta-arrestin GPR151 cells, at 11.2 µM, stronger effect = higher value.
G-protein coupled receptor 151 (Homo sapiens), sequence (Q8TDV0 whole entry, looked up): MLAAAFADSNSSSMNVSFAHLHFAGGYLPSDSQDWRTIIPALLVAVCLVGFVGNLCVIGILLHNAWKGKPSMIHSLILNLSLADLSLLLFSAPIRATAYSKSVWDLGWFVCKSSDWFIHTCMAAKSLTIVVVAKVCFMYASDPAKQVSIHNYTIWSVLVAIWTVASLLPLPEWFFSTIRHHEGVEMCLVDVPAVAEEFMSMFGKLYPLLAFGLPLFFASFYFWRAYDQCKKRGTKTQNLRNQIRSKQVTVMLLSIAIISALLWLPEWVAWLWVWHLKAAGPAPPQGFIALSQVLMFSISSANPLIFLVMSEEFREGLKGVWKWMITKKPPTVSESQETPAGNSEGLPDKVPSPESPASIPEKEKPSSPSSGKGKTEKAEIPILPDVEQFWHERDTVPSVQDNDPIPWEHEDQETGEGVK

Compound | activation
Cc1cc(C)c(/C=C2\C(=O)Nc3ccccc32)[nH]1 | -2.18% (inactive) and 5.18% (active)
O=C(NC1CCCCC1N1C(=O)CSC1=O)c1ccccc1F (centres undefined) | 0.048% (inactive)
CCCCc1ccc(NC(=O)CSc2nnc(C)s2)cc1 | 0.0157% (inactive)
Cc1nc2ncnn2c(C)c1Cc1c(F)cccc1Cl | 0.47% (inactive)
Cc1ccc2c(c1)N(CC(=O)N(Cc1ccccc1)Cc1ccc3c(c1)OCO3)C(=O)CO2 | 1.35% (inactive)
Cc1ccc(C)c(NC(=O)CN(c2cccc(C)c2C)S(C)(=O)=O)c1 | 0.883% (inactive)
Cc1ccc(Cl)cc1NC(=O)C1CC(=O)c2ccccc21 (centres undefined) | 0.739% (inactive)
COc1cccc(OC(=O)c2ccc(F)cc2[N+](=O)[O-])c1 | -5.87% (inactive)
COc1cc(C(=O)NCCC(=O)NCC2COc3ccccc3O2)cc(OC)c1OC (centres undefined) | -0.141% (inactive)
COc1ccc(-c2cc(C(=O)Nc3cc(Cl)ccc3O)no2)cc1OC | 0.999% (inactive)
CCN(CC)C(=O)C1CCCN(c2cccc(C(=O)NCCc3ccc(OC)cc3)c2)C1 (centres undefined) | -1.08% (inactive)
COc1ccc(N2C(=O)C3CCCN3C2c2cccc(OC)c2)cc1 (centres undefined) | 6.4% (active)
Cc1ccc(C(C)C)c(OCCCn2ccnc2)c1 | 4.92% (active)
CN1C(=O)c2ccc(NC(=O)CCn3c(=O)oc4ccccc43)cc2C1=O | -1.74% (inactive)
CC(C)Oc1ccc(C(=O)Nc2sc3c(c2C(N)=O)CCCC3)cc1 | -0.378% (inactive)
Cc1ccc(-c2csc(Nc3ccccc3)n2)c(C)c1 | 0.521% (inactive)
CCOc1ccc(C(=O)Nc2ccc(C(=O)OC)cc2)cc1[N+](=O)[O-] | 1.51% (inactive)
Cc1ccc2nc3[nH]c4ccccc4c3nc2c1 | -4.57% (inactive)
O=C1CC(N2CCN(Cc3ccccc3)CC2)C(=O)N1c1ccccc1F (centres undefined) | -0.408% (inactive)
CC(=O)Oc1cc2c(C(=O)NCCN3CCOCC3)c(C)oc2c2ccccc12 | 7.59% (active)
O=C1/C(=C\c2cccs2)SC(=S)N1Cc1ccco1 | -0.646% (inactive)
S=C(S)NCCc1c[nH]c2ccccc12 | -0.43% (inactive)
COC(=O)C1(C)NC(c2ccc(C)cc2)C2C(=O)N(c3ccc(F)cc3)C(=O)C21 (centres undefined) | -0.111% (inactive)

Compound | activation
COc1ccc(C=O)cc1OCc1ccc(F)cc1 | 4.92% (active)
Cc1nn(C)c(C)c1-c1nc2ncnc(NCCO)c2[nH]1 | 7.4% (active)
O=C1CCC(CCNCCOc2ccccc2)N1CCc1ccccc1 (centres undefined) | 8.35% (active)
COc1cccc(NC(=O)c2cc([N+](=O)[O-])ccc2NC(=O)CNCc2cccnc2)c1 | -1.03% (inactive)
Cc1cc(C)cc(NC(=O)C(CC(C)C)NS(=O)(=O)c2ccc3c(c2)oc(=O)n3C)c1 (centres undefined) | 3.86% (inactive)
CCOC(=O)C1=C(C)N=c2s/c(=C\c3cccc(OC)c3OCC)c(=O)n2C1c1ccccc1OC(C)C (centres undefined) | 2.86% (inactive)
O=C(Nc1ccccc1)c1cnc(N2CCC(N3CCOCC3)CC2)s1 | -1.62% (inactive)
CC(C)(C)S(=O)(=O)Nc1nccnc1-c1ccc2c(c1)OCO2 | -0.466% (inactive)
COc1ccc(C(=O)C2CCN(CC(N)=O)CC2)cc1 | -1.68% (inactive)
O=C(c1cc(=O)oc2cc(OCc3ccccc3)ccc12)N1CCN(c2ccccn2)CC1 | -0.0035% (inactive)
Brc1cccc(-c2cnc3ccc(NC4CCOCC4)nn23)c1 | -0.245% (inactive)
COc1cccc(CNC(=O)CCC(=O)N2CC(C)Oc3ccc(C)cc32)c1 (centres undefined) | 0.215% (inactive)
CCOC(=O)c1cnc2c(OC)cccc2c1Nc1ccc(Oc2ccccc2)cc1 | -0.414% (inactive)
CCCNC(=O)c1cc(NC2CCN(Cc3ccccc3)CC2)nc2ccccc12 | 0.365% (inactive)
COc1ccc(NC(=O)CCC(=O)N/N=C/c2cc(Cl)ccc2O)cc1 | -1.64% (inactive)
COc1cc2nc(-c3ccc4c(c3)C(=O)N(CCC(C)C)C4=O)oc(=O)c2cc1OC | 5.83% (active)
FC(F)(F)c1ccc(Nc2nc(NC3CC3)c3ncn(C4CCCCC4)c3n2)cc1 | 0.642% (inactive)
Cc1ccc(N2NC3(CCCCC3)NC2=S)cc1C | 1.89% (inactive)
O=C(CC12CC3CC(CC(C3)C1)C2)Nc1ccc2oc(=O)ccc2c1 | 6.05% (active)
O=C(NC1CCN(Cc2ccccc2)CC1)c1ccc(-c2ccccc2)s1 | 0.522% (inactive)
CN(Cc1ccno1)C(=O)CC1C(=O)NCCN1Cc1ccoc1 (centres undefined) | 1.36% (inactive)
CCOC(=O)COc1cccc2c(=O)n(CC(=O)Nc3cccc(Cl)c3)ccc12 | -0.932% (inactive)
Cc1cc(CN(C)Cc2ccc(OCC(O)CN(C)Cc3ccccc3)cc2)n[nH]1 (centres undefined) | 5.48% (active)

Compound | activation
COc1cc(OC)c(OC)cc1/C=N/N=C1\NC(=O)C(CC(=O)O)S1 (centres undefined) | 0.825% (inactive)
O=C1CCC(CCNCCOc2ccc(F)cc2)N1CCc1ccccc1 (centres undefined) | -0.404% (inactive)
CCC(C)(C)NC(=O)CN(C(=O)c1csnn1)c1cccc(C)c1C | -1.04% (inactive)
Cc1ccc2oc(-c3cccc(NC(=O)c4ccc(F)cc4)c3)nc2c1 | 0.17% (inactive)
CC(=O)c1cccc(-c2cccc(C(=O)Nc3ccc(N4CCOCC4)cc3)c2)c1 | -0.102% (inactive)
O=C1c2ccccc2C(=O)N1CNc1ccc(Cc2ccncc2)cc1 | -0.716% (inactive)
O=C(Nc1ccc(F)c(F)c1)c1ccc(N2CC3CC(C2)c2cccc(=O)n2C3)c(NC(=O)c2ccc(Br)o2)c1 (centres undefined) | 2.62% (inactive)
COc1ccccc1C1C(C#N)=C(N)Oc2n[nH]c(-c3ccc4ccccc4c3)c21 (centres undefined) | -0.23% (inactive)
COc1ccc(-c2noc(-c3ccc(Br)cc3)n2)cc1 | -0.475% (inactive)
O=C(Nc1ccc(Cl)cc1F)c1ccc(SCC(=O)N2CCCCC2)c([N+](=O)[O-])c1 | 2.3% (inactive)
Nc1cc(Cl)ccc1C(=O)OCC(=O)Nc1ccc(N2CCCCC2)cc1 | 2.3% (inactive)
COC(=O)C1=CN(Cc2ccc(F)cc2)C=C(C(=O)OC)C1c1ccc(OC)c(OC)c1 | -0.344% (inactive)
CCN(CC)C(=O)C1CCCN(c2nc3ncnc(NCCc4ccc(OC)cc4)c3[nH]2)C1 (centres undefined) | 0.885% (inactive)
CCOC(=O)c1sc2nc(SCC(=O)NCc3ccccc3Cl)n(Cc3ccc(Cl)cc3)c(=O)c2c1C | -0.0258% (inactive)
Cn1ncc2c(Nc3cccc4ccccc34)ncnc21 | 2.47% (inactive)
Cc1cc(C)c2c(=O)[nH]c(SCC(=O)c3ccc(F)cc3)nc2n1 | 3.2% (inactive)
Cc1ccc2nc(/C(C#N)=C/c3ccccc3F)[nH]c2c1 | -0.301% (inactive)
Cn1c(=O)c2c(nc(SCC(=O)O)n2Cc2ccc(F)cc2)n(C)c1=O | 8.98% (active)
O=C(O)C1CCC(CNc2nc(=S)[nH]c3ccccc23)CC1 (centres undefined) | -0.367% (inactive)
O=C1CCC(CCNCc2ccccc2)N1CCc1ccccc1F (centres undefined) | 1.45% (inactive)
COc1cccc(/C=N/N=C2/NC(=O)CS2)c1O | -1.32% (inactive)
CC(C)c1ccc(Nc2nccn3c(-c4cccc(CO)c4)cnc23)cc1 | 7.31% (active)
Cc1[nH]nc(Nc2cccc(C(F)(F)F)c2)c1[N+](=O)[O-] | 0.158% (inactive)

Compound | activation
CC(C)c1nc2sc3c(NCCCO)ncnc3c2c2c1COC(C)(C)C2 | 1.25% (inactive)
CCn1cc(CNC(=S)Nc2cc(OC)ccc2OC)cn1 | -1.23% (inactive)
COc1ccc(C(=O)NCC(=O)O)cc1[N+](=O)[O-] | -1.88% (inactive)
NC(=O)C1CCN(C(=O)c2ccc(C(F)(F)F)cc2)CC1 | -0.735% (inactive)
COc1cc(-c2cncc(-c3cccc(C(=O)NCCN(C)C)c3)n2)cc(OC)c1OC | -0.823% (inactive)
O=C(CNC(=S)N(Cc1cccs1)C1CCCCC1)NCCC1=CCCCC1 | 2.8% (inactive)
COc1ccc(NC(=O)Cn2c(=O)n(-c3ccc(F)cc3)c(=O)c3sccc32)cc1 | -0.363% (inactive)
O=C(CC12CC3CC(CC(C3)C1)C2)Nc1ccc2c(c1)COC2=O | -1.36% (inactive) and 1.16% (inactive)
O=C(Nc1ccc(N2CCCC2=O)cc1)c1cncc(Br)c1 | 5.11% (active)
O=C(/C=C/c1cccc([N+](=O)[O-])c1)Nn1c(-c2cccs2)nc2ccccc2c1=O | 1.05% (inactive)
Cc1cc(Br)ccc1OCC(=O)N1CCN(C=O)CC1 | -1.7% (inactive)
Cc1cccnc1CN1CCN(C(=O)Cn2nnnc2CN(C)C(C)C)CC1 | -1.06% (inactive)
O=C(Nc1cc(Oc2cccnc2)cc([N+](=O)[O-])c1)c1cc2nc(-c3ccc(F)cc3)cc(C(F)(F)F)n2n1 | 0.0201% (inactive)
O=C1OC(c2ccc(Br)cc2)=N/C1=C\c1cc(Br)cs1 | -0.409% (inactive)
O=C(c1ccccc1)N1CCN(c2nc3ccccc3o2)CC1 | 0.594% (inactive)
CCCn1ncc(CN2CCCC(N3CCC(CO)CC3)C2)c1C (centres undefined) | 6.31% (active)
C=CCc1cc(C)ccc1OCCCn1ccnc1 | 2.6% (inactive)
CC12CCC(C(=O)NC3CCCCC3)(OC1=O)C2(C)C (centres undefined) | 4.96% (active)
O=C1/C(=C\c2ccccc2)C(N2CCOCC2)=NN1c1ccc([N+](=O)[O-])cc1 | 6.57% (active)
O=C(Nc1ccc(N2CCOCC2)cc1)c1ccc2nc(Nc3ccncc3)sc2c1 | 0.271% (inactive)
